In the supplement of paper PMC6555819 one finds PBM binding z-score data, which are given here for 40 sequences.

In the assay the test system is VDR:RXRa (NR concentration 270 nM, RXRa partner concentration 90 nM). As to the kind of experiment: PBM binding z-score (relative to random genomic background probes); higher = stronger binding; sequences stand for … in GC…GCGATTGACAGCGTAGAATGAAGG
The protocol: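 Protein-binding microarray (Agilent 4x180K custom design, double-stranded 60-nt probes: 5' GC cap, 34-nt variable region, 24-nt constant primer region; full probe sequence given). Purified or IVT nuclear receptor:RXRα heterodimers (3:1 NR:RXRα, mostly 270:90 nM) or homodimers were incubated for 1 h in PBS with 2% milk and no ligand, then detected with Alexa488 antibodies. Fluorescence from o1-orientation probes (~5 replicates averaged) was converted to z-scores against 500 random hg19 background probes. Variable regions are seed direct-repeat (DR0–DR5) sites, all their single-nucleotide variants and half-site ablations.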
Consider ACAGACAGGTGAGTGAAGGTAACTCCGCTGGACG, for which the PBM binding z-score was -0.433.
The value for CCTAGCAGGCCTATCTGGGTCACTCAAGGCTTGA was 0.253; that for CGTCCAAGGCCAGAGAGGTCAGTGAATGCCGAGT was 4.04.
The value for TCGAGTGGGTTAGTCGGGGCATTCAGCCAACATA was 2.25; that for CTCGAAAGGTCGGTTGAGGTGAGTAGACGGATAA was 1.99; that for CCGAGAAGGTTATGGGGCATTCAGGCAACGGTGA was 0.66.
The value for ATCTCAAGGTAAGACTCAGTTCAGTGAAGAACGC was 1.27; that for ACTACTAGTTGACTTAGGGCAACCGATACGACGC was 0.191; that for GCAATTAGTTGAAAGGGCAACCGAATGATTCTCG was 0.238.
With CGTCAAAGTTCAACTAGGGTAACGTAAAGCACGC, the PBM binding z-score stood at 5.28.
Next, CCTAGCAGGCCAATCTGGGTCACTAAAGGCTTGA: 0.366.
TAGCCTAGGACATTGGGCCAGTATAGTACGCATC had a PBM binding z-score of -0.544.
As for ACTATTAGTTGATACGAGGGCAACCGATAGGTTG, the PBM binding z-score was 0.867.
With ATCTCTAGGTAAGACTCGGTTCAGTGAAGAACGC, the PBM binding z-score worked out at 1.05.
Regarding TCTGCTAGGTTAACGATGGTCAGCTAATCTGCTA, the PBM binding z-score was -0.0905.
For CGAACGAGGGCATGAGTTAATAGCAAATGCCGAT, the PBM binding z-score was found to be 0.731.
Next, GTACCTAGGTGAATAGGTCGTTGATGAGTAGGCG: 0.549.
As to CCGACTGGGGTAAGGTTACCATAACGCACAGCCA, the PBM binding z-score came out at 0.525.
Sequence CGTCAAAGTTCAACCAAGGTAACGTAAAGCACGC displayed a PBM binding z-score of 4.77.
The value for CGCCAAAGTTCAAGGTAACGTAACAGAAAGCAGC was 3.76; that for ACTCGGAGGACAAAGGTCAGAGCAACGCCAGTGA was 3.39; that for ACTAGCAGGCCAAGGGCCACTCAAGATTAGTCCG was -0.798.
Next, TGTCAAAGTTCAAAGGTATCGTAAGTATCCACAC: 4.75; CCTTACTGGTCAAGGTTATAGCACGGGTGGTACG: 0.737.
GGAACGAGGGCAAAGTTGATAGCATCTGTCGACG registered a PBM binding z-score of 1.23.
Next, GCTGCTAGGTCAGGTTGGTCAGATAACGGGTACG: 0.794; ATCGAAAGGTCGTGGGGTGAGTATACAGAAAGGC: 4.83; AGAATGAGGTTATACGGAGATCAGGGAAGAAAGT: 1.56.
The value for CCGACTGGGGCAAAGGATACCATACTCAGTACGA was -0.368; that for TAGCCTAGGTCATTGGGCCAGTATTGTACGCATC was 2.26; that for GCTAGTTGGTCAGTAAAAGGTCACACATCGGTCG was 3.96.
GCTTGTAGATCAAGGTTGAGAAAGACTAAGCTAA: the PBM binding z-score is -0.388.
Next, AGTCAAAGTTCACTAGATAACGTAAGATTCAGCT: 3.5.
Turning to CCTTACGGGTCTCTGACAGGTTATAGCATTTGGA, the PBM binding z-score was -0.307.
For CCAACTAGGTCACAGAGGTCAAAGTCCGTGCGTA, the PBM binding z-score came to 7.88.
With CGAACTAGGTCAGAACAGGACAGTGGAGGATGAT, the PBM binding z-score came out at 0.581.
Consider GCATATAGGTAATACAAGGTGAAATTCCGATTGT, for which the PBM binding z-score is 0.179.
The sequence TCTTGTGGATCAAAGGTTAAGAAAGCCGAAGCCT gave a PBM binding z-score of 1.54.
The value for CCTAGCAGGCCAGGGTCACTCCAGCATTTCGCTT was 2.18; that for GCAGACAGGTGAAACGCACGTAACTCAGGGTGGC was -0.568.
